Compound activity as filed in PubChem BioAssay.
Pf Dd2 growth = qHTS Primary assay for Inhibitors of Plasmodium falciparum Dd2 growth in vitro | P. falciparum Dd2 growth, SYBR Green, 72 h | Potency, µM (top dose mostly 28.9 µM), actives largely listed as inhibitors | actives 4.3% (n = 120,000); active means well fitted inhibition curve with a large enough effect; further: nearly all actives have a fitted effect of over 65% in size
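Infected erythrocytes (Dd2, 0.3% parasitemia, 2.5% hematocrit final) are added to compound in RPMI-1640/Albumax II medium, grown 72 h at 37C in low oxygen, then lysed with saponin/Triton-X containing SYBR Green and read by fluorescence.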
Numbers stand for hits; n = inactive; [ ] = another dose, or the depositor's remark. Only a selection was taken, and hits are over-represented in it overall.

SMILES	Pf Dd2 growth
COCCNC(=O)[C@H]1C[C@H](Oc2ccccc2)CN1C(=O)Nc1ccc2c(c1)OCCO2	n
CN(C)c1ccc(-c2nnc([C@H]3CCN(Cc4ccco4)C3)o2)cc1	7.9µM
Cc1ccc(OCCSc2nc(-c3ccccc3C)nc3cc(=O)[nH]n23)cc1Cl	n
COc1ccc(-c2cnc([C@@H]3COCCN3Cc3ccncc3)[nH]2)cc1	n
COc1cc(C)ccc1OCCSc1nc(-c2cccc(C)c2)nc2cc(=O)[nH]n12	n
O=C(Nc1ccccc1)O[C@@H]1CO[C@H]2[C@@H]1OC[C@@H]2n1nnnc1SCc1ccco1	n
CCc1nn(-c2ccccc2)c(Oc2ccccc2F)c1CCC(=O)NCCOC	n
Cc1ccc(N2CCN(S(=O)(=O)c3ccc(Cl)c4ccccc34)CC2)c(C)c1	n
c1ccc(CC2=NOC3(CCCN(Cc4ccns4)C3)C2)cc1 (stereo unspecified)	6.3µM
COc1cccc(-c2nc(C3CC(=O)N(C4CCCCC4)C3)no2)c1 (stereo unspecified)	n
COCC(=O)Nc1nc2c(s1)C[C@]1(C)CC[C@@H]3[C@H](OC(=O)[C@H]3C)[C@H]1[C@@H]2C	n
c1cc2cc(Nc3cnc4ccc(N5CCOCC5)nn34)ccc2[nH]1	n
O=C(C1CCC1)N1CCOc2ccc(CN3CCc4ccccc4C3)cc2C1	10µM
CN(C)c1ccc(CNC(=O)C2CCN(c3nc4ccccc4[nH]3)CC2)cc1	n
CNc1ccc(-c2noc([C@@H]3CCCN3Cc3ccc(CO)o3)n2)cn1	n
CNC(=O)[C@@H]1CN(C(=O)c2cc3ccc(OC)cc3[nH]2)C[C@H]1C1CCN(C)CC1	n
c1ccc(C(c2cccs2)c2c[nH]c3ccccc23)cc1 (stereo unspecified)	n
CN(C)c1ccc(-c2ccnc(N[C@H]3CO[C@H]4[C@@H]3OC[C@H]4OC(=O)NCc3ccccc3)n2)cc1	n
COc1ccc(CN2CCc3nc(C4CC4)nc(-c4ccc(O)cc4)c3CC2)cc1	3.98µM
CC(C)NC(=O)C[C@@H]1c2nc(NC(=O)c3c(F)cccc3F)sc2C[C@@H]2[C@](C)(CO)[C@H](O)CC[C@]21C	n
COc1ccc(/C=C\c2onc(C)c2S(=O)(=O)N2CCC(C(=O)Nc3cccc(C)c3C)CC2)cc1	2.82µM
CCOc1c(Br)cc(C2CC(=O)Nc3cc4c(cc32)OCO4)cc1OC (stereo unspecified)	3.2µM
O=C(c1ccco1)N1CC[C@@H]2[C@@H](CCC(=O)N2CCc2ccccn2)C1	n
CCc1ccc(NC(=O)COc2cccc(-c3nnc4n3CCCC4)c2)cc1	5.01µM
COc1ccc(-n2ncc(C(=O)N3CCN(c4cc(C)ccc4C)CC3)c2C2CCN(C(=O)OC(C)(C)C)CC2)cc1	n
SMILES	Pf Dd2 growth
Cc1ccc(C(C)C)c(OCC(=O)Nc2cc(-c3nc4ccccc4[nH]3)ccc2C)c1	6.31µM
COc1ccc(-c2cc(C(=O)NCc3cc(C)on3)c3c(c2)N(C)CCO3)cc1OC	n
CNC(=O)C(C)(C)N1CCC[C@H]1C(=O)NCCc1ccccc1	n
O=C(c1ccncc1)N1CCC(c2nnc3n2CCNC3)CC1	n
O=C(N[C@@H]1CCOC[C@H]1OCc1cscn1)c1ccc(N2CCCC2=O)cc1	n
CC[C@H]1CN(S(C)(=O)=O)CC[C@H]1CC(=O)NCCOC	n
CNC(=O)N1CC(c2noc(C3CCCN3C(=O)NCCc3ccccc3)n2)C1 (stereo unspecified)	n
Cc1ccc(-c2cc3c(=O)n(CCNC(=O)c4ccc(F)cc4)ccn3n2)c(C)c1	2.8µM
CCOc1ccc(CN2CCN(C3CCN(C(C)C)CC3)CC2CCO)cc1 (stereo unspecified)	n
CCc1nc(-c2c3n(c(=O)n(Cc4cc(F)cc(F)c4)c2=O)CCCCC3)no1	n
COCCO[C@H]1C(=O)N(C2CCN(C(=O)c3ccc4cc[nH]c4c3)CC2)[C@H]1c1ccncc1	n
COCC(=O)Nc1ccc(-c2noc([C@@H]3CCCN3Cc3ccc(S(C)(=O)=O)cc3)n2)cn1	n
Cn1cc(C(=O)N2C[C@@H](COCC3CC3)[C@H](c3ccccn3)C2)cn1	n
Cn1nc2n(c1=O)CCN(CC1CCCCC1)CC2	n
Cn1cnc(S(=O)(=O)N2CCCN(C3CCOCC3)CCNC(=O)CC2c2ccccc2)c1 (stereo unspecified)	n
Cc1cnc(CC2CCN(S(=O)(=O)c3cn(C)cn3)C2)n1Cc1ccccc1 (stereo unspecified)	n
COc1ccc(-c2cc(C(F)(F)F)nc(SCCC(=O)Nc3cc(C)ccc3O)n2)cc1	1µM
CCCn1c(C)cnc1CC1CCN(S(C)(=O)=O)CC1	n
CCn1ncc(N2CCCC(CC(=O)NCc3cccc(C)c3)C2)cc1=O (stereo unspecified)	n
Cc1ccc2c(c1)N(C(=O)Cn1ccn3nc(-c4ccc(F)cc4)c(CO)c3c1=O)CCO2	n
O=C(C1CCCCC1)N1CCCC2(CC(c3ccccn3)=NO2)C1 (stereo unspecified)	n
COc1cccc(CC(=O)N2CCC(n3cc(-c4nc(-c5ccccc5)no4)nn3)CC2)c1	n
O=c1[nH]c(C2CCCN(Cc3ccccc3)C2)nn1-c1ccccc1 (stereo unspecified)	n
CN(CC1CCOCC1)C(=O)Nc1ccc2c(c1)OCCO2	n
COc1cc(NC(=O)c2ccc3c(Cl)c4c(nc3c2)CCC4)cc(OC)c1OC	n
SMILES	Pf Dd2 growth
CN1CCCCC12Cc1ccccc1CN(C(=O)c1ccccc1)C2 (stereo unspecified)	8.9µM
Cc1ccc(NC(=O)Cn2c(-c3ccc(F)cc3)nc(C)c(CCO)c2=O)cc1	n
CCc1ccc(C2=CC(c3c(F)cccc3Cl)n3c(nc4ccccc43)N2)cc1 (stereo unspecified)	n
O=C(c1cocn1)N1C[C@@H](COCC2CC2)[C@H](c2ccccn2)C1	n
CCOc1ccccc1C(=O)N1CCCn2ccnc2C1CC (stereo unspecified)	n
Cc1noc([C@@H](C)NC(=O)Nc2ccc(Cl)cc2)c1C(=O)O	n
Cc1noc(C)c1CCNC(=O)CCc1ccc2c(c1)CN(S(C)(=O)=O)CCO2	n
CCOc1ccc(CCNCc2c(C(=O)O)n(Cc3ccc(C)cc3)c3cc(OC)ccc23)cc1	11µM
O=C1NCCCCCCN(Cc2ccncc2)[C@@H]2CN(C(=O)c3ccsc3)CC[C@@H]12	n
Cc1nc(-c2ccc(F)cc2)n(CC(=O)Nc2cc(F)ccc2F)c(=O)c1CCO	n
COc1cc(NC(=O)C2CCN(c3nnc(C)c4c(C)n(-c5ccccc5)nc34)CC2)cc(OC)c1	n
O=C1NC(=NC2CCCCC2)C2(CCN(Cc3cccnc3)CC2)N1c1cc(F)cc(F)c1	n
COc1cccc(NC(=O)CC2Oc3ccccc3NC2=O)c1 (stereo unspecified)	n
Cc1nn(-c2ccccc2)c(Oc2ccccc2F)c1CCC(=O)NC1CC1	n
CN(C)CCN(Cc1ccco1)C(=O)c1oc2ccccc2c1NC(=O)c1ccccc1	11µM
COCCNC(=O)[C@H]1C[C@H](Oc2cccnc2)CN1C(=O)NCc1ccccc1	n
CC(=O)NCCCC(=O)N1Cc2ccccc2OC2(CCN(C(=O)N(C)C)CC2)C1	n
Cc1ccc(-c2nc3ccccn3c2Nc2ccc3c(c2)OCO3)cc1	n[0.594 µM]
COc1ccc(OCc2nc(C)c(CCO)c(=O)n2CC(=O)Nc2ccccc2Cl)cc1	n
